Measured values from ChEMBL document CHEMBL4513216, “Probing the Open Global Health Chemical Diversity Library for Multistage-Active Starting Points for Next-Generation Antimalarials” (ACS Infect Dis, 2020).
Hit rate of the full screen: of about 69,000 compounds, about 8,600 (12%) showed an effect of 50% or more. The sample as a whole holds a higher share of strong results than the screen did.

system: Plasmodium berghei; experiment: Screen against P. berghei liver stage (PbLuc), transformed with Luciferase, at 10uM; type: functional, HepG2; conditions: tested at 10 uM

Which INHIBITION does the source give for `COc1c(C)cnc(CSc2nnc(C)s2)c1C` here?
The INHIBITION was -40.3%.

`CC(C)(C)c1cc(NC(=O)CNC2CCc3ncnn3C2)on1` (stereo not given) was tested. Which INHIBITION did it give?
Its INHIBITION is 48.4%.

Which INHIBITION does the source give for `CCC(C)(COc1ncccc1Cl)NCC(=O)NCC(C)C` (stereo not given) here?
The INHIBITION was 57.4%.

`COCCCC(=O)NCc1cccc(NC(N)=O)c1` was tested. Which INHIBITION did it give?
The INHIBITION was 15.8%.

How did the INHIBITION turn out when `COCCCN1Cc2cccc(NC(=O)C(C)(C)C)c2C1` was run?
Its INHIBITION is -21.1%.

For `C[C@H]1CN(C(=O)c2ccoc2)C[C@@]12CCN(CCN(C)C)C2=O`, which INHIBITION is on record?
The INHIBITION was -80%.

Which INHIBITION does the source give for `CC(Cn1ccnc1)NC(=O)NCc1cccnc1OC1CCCC1` (stereo not given) here?
Its INHIBITION is 17.4%.

`CN1C[C@H](O)[C@]2(CCN(Cc3ccc(OC(F)(F)F)cc3)C2)S1(=O)=O` was tested. Which INHIBITION did it give?
The INHIBITION was 26%.

Which INHIBITION does the source give for `COC(=O)C1CCCCN1C(=O)c1cn(C/C=C/c2ccccc2)nn1` (stereo not given) here?
Its INHIBITION is 9.79%.

Which INHIBITION does the source give for `CCOc1ccc2ccccc2c1CNCC1CCS(=O)(=O)C1` (stereo not given) here?
Its INHIBITION is 57.3%.

Which INHIBITION does the source give for `Cc1n[nH]c(C2CN(Cc3nnc(C4CCC4)o3)CCO2)n1` (stereo not given) here?
The INHIBITION was 0.914%.

With `c1ccc(CCCN2CCN(c3ccc4nncn4n3)CC2)cc1` as the compound, how does the INHIBITION read?
The INHIBITION was 74.7%.

For `CCn1ccnc1CN1CCN(c2ncnc3ccsc23)CC1`, which INHIBITION is on record?
The INHIBITION was -50.7%.

For `O=C(NCCCN1CCCC1=O)c1ccc(-n2ccc3ccccc32)s1`, which INHIBITION is on record?
The INHIBITION was -45.5%.

`Cn1cnnc1C1CCCN(C(=O)c2ccccn2)C1` (stereo not given) was tested. Which INHIBITION did it give?
The INHIBITION was 13.6%.

`COc1cc(NC2CCCN(c3ncccn3)C2)cc(OC)c1` (stereo not given) was tested. Which INHIBITION did it give?
Its INHIBITION is 23.1%.

With `CNC(=O)CN1CCOCC2(C1)CN(Cc1csnn1)CCO2` (stereo not given) as the compound, how does the INHIBITION read?
Its INHIBITION is 67.5%.

Which INHIBITION does the source give for `O=C(NCCn1ccnc1)N1CCN(Cc2ccco2)CC1` here?
Its INHIBITION is -37.7%.

`CC(C)CNC(=O)Cn1ccc2ccccc21` was tested. Which INHIBITION did it give?
Its INHIBITION is 25.7%.

With `CCOCC1CN(S(=O)(=O)N(C)C)Cc2cnn(C)c21` (stereo not given) as the compound, how does the INHIBITION read?
Its INHIBITION is 33.5%.

With `Cn1cc(N2CC3(CCN(Cc4cccs4)CC3)OCC2=O)cn1` as the compound, how does the INHIBITION read?
The INHIBITION was -34.9%.

How did the INHIBITION turn out when `N#Cc1cccc(CN2C[C@H](NC(=O)C3CC3)[C@H]3OCCC[C@H]32)c1` was run?
The INHIBITION was 35.8%.

For `CC(Cn1cccn1)NC(=O)N1CCN(Cc2ccsc2)CC1` (stereo not given), which INHIBITION is on record?
Its INHIBITION is 4.71%.

For `COc1cccc(NC(=O)NCC2CCCN(C3CCOCC3)C2)c1` (stereo not given), which INHIBITION is on record?
Its INHIBITION is 58.8%.

With `Cn1ccc(C(=O)N2C[C@H]3CCC[C@@]3(COCc3cccnc3)C2)n1` as the compound, how does the INHIBITION read?
The INHIBITION was 3.69%.

How did the INHIBITION turn out when `Cc1cccc(NCc2nc(C)ccc2O)c1` was run?
Its INHIBITION is 24.8%.

With `COCCN(Cc1nccs1)c1nc2c(s1)c(C)nn2C` as the compound, how does the INHIBITION read?
The INHIBITION was 22%.

Which INHIBITION does the source give for `COc1ncccc1C(=O)N1CC[C@H]2C[C@@H](c3noc(C)n3)O[C@@H]2C1` here?
The INHIBITION was 15.4%.

`CCN(CC)c1ccc(NS(=O)(=O)c2cnn(C)c2)cn1` was tested. Which INHIBITION did it give?
The INHIBITION was 0.139%.

`CN(CC(=O)N(CCC#N)c1ccccc1)C1CCc2ccccc21` (stereo not given) was tested. Which INHIBITION did it give?
The INHIBITION was 28.9%.
